The text below walks through data of PubChem BioAssay AID602281 (The Scripps Research Institute Molecular Screening Center, 2012).

Several values for one entry are separate records, joined by “and”; a condition that tells them apart may be missing. Equal entries are not always repeated. In all, about 360,000 compounds went through this assay and about 2,900 (0.81%) were called active. This is one part of a sample in which actives are shown more often than they occur.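 How the source made its calls: active means inhibition above the mean inhibition across every tested compound plus 3 SD (cut at about 22% in these data); inactive means the rest.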 Some structures have more than one record in an assay (separate samples or runs), and their calls can disagree.

In the test the target is Perilipin-5 (Homo sapiens) + 1-acylglycerol-3-phosphate O-acyltransferase ABHD5 (Homo sapiens) (UniProt Q00G26+Q8WTS1). The test is described as follows: ABHD5-PLIN5 interaction inhibitors, primary screen, cell lysate, split luciferase complementation, luminescence (AID 602281).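 Further: 0% = DMSO only wells and the 100% control is not disclosed.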 The settings on record: Split G. princeps luciferase complementation, 4 h, at 4 µM, stronger effect = higher value.
Chain of Perilipin-5 (Homo sapiens) + 1-acylglycerol-3-phosphate O-acyltransferase ABHD5 (Homo sapiens) (Q00G26 whole entry, looked up): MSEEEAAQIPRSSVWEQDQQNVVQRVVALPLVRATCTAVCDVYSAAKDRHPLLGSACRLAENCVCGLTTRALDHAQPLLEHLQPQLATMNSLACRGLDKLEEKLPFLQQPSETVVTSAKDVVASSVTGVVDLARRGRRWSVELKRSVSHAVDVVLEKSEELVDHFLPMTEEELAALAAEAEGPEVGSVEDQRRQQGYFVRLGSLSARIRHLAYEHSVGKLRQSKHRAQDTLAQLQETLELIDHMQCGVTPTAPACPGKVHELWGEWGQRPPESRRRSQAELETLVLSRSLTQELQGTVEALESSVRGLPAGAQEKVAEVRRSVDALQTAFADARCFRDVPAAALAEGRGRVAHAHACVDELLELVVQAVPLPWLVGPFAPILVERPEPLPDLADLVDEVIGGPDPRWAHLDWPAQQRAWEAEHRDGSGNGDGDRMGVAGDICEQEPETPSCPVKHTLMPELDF
Chain of Perilipin-5 (Homo sapiens) + 1-acylglycerol-3-phosphate O-acyltransferase ABHD5 (Homo sapiens) (Q8WTS1 whole entry, looked up): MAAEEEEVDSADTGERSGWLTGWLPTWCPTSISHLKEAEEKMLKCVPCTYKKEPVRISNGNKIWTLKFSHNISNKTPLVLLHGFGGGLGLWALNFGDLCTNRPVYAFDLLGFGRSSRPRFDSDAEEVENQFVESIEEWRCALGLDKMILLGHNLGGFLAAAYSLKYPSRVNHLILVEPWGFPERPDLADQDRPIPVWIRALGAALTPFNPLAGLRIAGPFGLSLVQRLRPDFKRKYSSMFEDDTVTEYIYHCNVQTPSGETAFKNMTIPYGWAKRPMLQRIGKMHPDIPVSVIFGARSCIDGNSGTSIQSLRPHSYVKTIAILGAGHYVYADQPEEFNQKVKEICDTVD
As to `CCCOc1ccc(C(=O)C(CCC(CNCC)C(=O)c2ccc(OCCC)cc2)CNCC)cc1` (configuration not stated), the inhibition was 34.9% (active). As to `Cc1cc(C)nc(NS(=O)(=O)c2ccc(N3C(=O)C4CCCCC4C3=O)cc2)n1` (configuration not stated), the inhibition was -6.56% (inactive). Regarding `CCCCCCNC(=O)O[C@H]1CN(C(=O)OC(C)C)N(C(=O)OC(C)C)[C@@H]2CN(S(=O)(=O)c3ccc(C)cc3)C[C@]12O`, the inhibition was -9.24% (inactive).

`CCC(C(=O)OCCN(CC)CC)c1ccccc1` (configuration not stated): the inhibition was 49.6% (active).

As to `Oc1c(CN2CCOCC2)ccc(CN2CCOCC2)c1O`, the inhibition was -0.13% (inactive). As for `c1ccc(CCC2=NCCn3cccc32)cc1`, the inhibition is 16.9% (inactive) and 27.5% (active). Take `N#Cc1ccc(C2N=C(c3ccccc3)NO2)cc1` (configuration not stated): the inhibition was 5.57% (inactive). As to `Cc1ccc(Cc2c(-c3ccco3)nc3ccc(Cl)cn23)cc1`, the inhibition is 54.8% (active). On to `O=C1CCCC(O)=C1N=Nc1ccc2ncsc2c1`, for which the inhibition is -5.19% (inactive). For `O=C(Cn1nc(CNc2ccc(Cl)cc2)[n+]2c1CCCCC2)c1ccc(Cl)cc1`, the inhibition is 28.2% (active). For the compound `C=CCNC(=S)/N=c1/ccccn1Cc1ccccc1`, the inhibition is -6.7% (inactive). For `Cc1cccc(C)c1NC(=O)N1CC(C)OC(C)C1` (configuration not stated) the value was 5.67% (inactive); for `COC(=O)C1(C)NC(c2ccc(F)cc2)C2C(=O)N(c3ccccc3)C(=O)C21` (configuration not stated), -0.78% (inactive). In the case of `c1cc(-c2ccc3[nH]ccc3c2)n2ccnc2c1` it was 0.38% (inactive). Regarding `CCCCCCCCCCCCCCCC(=O)OC/C=C(C)/C=C/C=C(C)/C=C/C1=C(C)CCCC1(C)C`, the inhibition was -4.62% (inactive). Turning to `Cc1ccc(NC(=S)N2CCN(c3ncccn3)CC2)cc1C`, the inhibition is 5.22% (inactive). `Fc1cccc(Cc2c(-c3cccc(Cl)c3)nc3ccc(Br)cn23)c1`: the inhibition is -8.3% (inactive). As for `O=C(CCNS(=O)(=O)c1ccccc1C(F)(F)F)Nc1ccncc1`, the inhibition is 3.18% (inactive).

On to `COc1ccccc1C(=O)NCC(=O)OCC(=O)NNC(=O)c1ccc(Br)cc1`, for which the inhibition was -4.52% (inactive).

Consider `CC(=O)c1ccc(N2CCN(S(=O)(=O)c3c(C)[nH]c(=O)[nH]c3=O)CC2)cc1`, for which the inhibition is 1.36% (inactive).

As to `CN(CC(=O)NCCc1ccc(F)cc1)CC(=O)Nc1ccc(F)c(F)c1F`, the inhibition is 3.93% (inactive). In the case of `CC(=O)c1ccc(N=C2SCCCN2C(=O)C2CCCCC2)cc1` it was -0.57% (inactive).

On to `COC(=O)c1nc(NC(=O)c2ccc(C(C)(C)C)cc2)n[nH]1`, for which the inhibition is 81.5% (active). As to `Cc1ccc(C2=NN(C(=O)CSc3nc(N)cc(N)n3)C(c3ccco3)C2)cc1` (configuration not stated), the inhibition is 12.7% (inactive). As for `CCCCCCN1CCN(C2CN(Cc3cn(CCCCCC)nn3)S(=O)(=O)C2)CC1` (configuration not stated), the inhibition is -2.61% (inactive).

With `NC[C@H](Cc1ccccc1)NCCc1cc(C(F)(F)F)cc(C(F)(F)F)c1`, the inhibition was 5.8% (inactive). On to `COc1ccc(C(CNC(=O)COc2ccc([N+](=O)[O-])cc2)N2CCCCC2)cc1` (configuration not stated), for which the inhibition is -7.05% (inactive).

On to `O=C(CCN1CCc2ccccc2C(O)(c2ccccc2)C1)c1ccc2c(c1)OCCO2` (configuration not stated), for which the inhibition was 40.8% (active). For `COc1ccc(S(=O)(=O)N2CCN(C(=O)NC3CCCCC3)CC2)cc1` the value was -2.23% (inactive); for `Cn1c2ccccc2c2cc(/C=C(\NC(=O)c3ccccc3)C(=O)NCC(=O)O)ccc21`, 4.74% (inactive); for `O=C1c2cccnc2C(Nc2ccc(S(=O)(=O)N3CCCCCC3)cc2)N1Cc1ccccc1` (configuration not stated), -3.06% (inactive). In the case of `CC1=NNC(=O)C1CC(=O)N/N=C/c1ccncc1` (configuration not stated), the inhibition was 0.97% (inactive).

With `O=C(Nc1ccc(S(=O)(=O)N2CCOCC2)cc1)C1CCN(S(=O)(=O)c2ccc(Cl)cc2)CC1`, the inhibition is -0.02% (inactive). Take `Fc1ccc(Nc2nnns2)cc1`: the inhibition is -1.08% (inactive). On to `COC(=O)C1=C(C)NC2=C(C(=O)c3ccccc32)C1c1ccc(-c2ccc(C(=O)O)cc2)o1` (configuration not stated), for which the inhibition was 17.7% (inactive). With `FC(F)(F)C1CCCN(c2nsc3ccccc23)C1` (configuration not stated), the inhibition was 28.5% (active). In the case of `CCS(=O)(=O)Nc1ccc(C(=O)NCCSc2ccccc2)cc1`, the inhibition was -5.43% (inactive). As for `C[C@H](NC(=O)c1[nH]cnc1C(=O)Nc1nccs1)c1ccccc1`, the inhibition is 1.59% (inactive). For `O=C(c1cc(COc2ccc(F)cc2F)on1)N1CCOCC1` the value was -0.17% (inactive); for `Cc1cccc(CN2CCN(C3CN(Cc4cn(Cc5ccccc5F)nn4)S(=O)(=O)C3)CC2)c1` (configuration not stated), 5.46% (inactive); for `O=C(CS(=O)(=O)Cc1ccccc1)Nc1cccnc1`, -3.38% (inactive).

In the case of `CCCCn1c(N)c(N(CCOC)C(=O)c2cccc(S(=O)(=O)N(C)c3ccccc3)c2)c(=O)[nH]c1=O`, the inhibition was -4.97% (inactive). For the compound `COC(C[C@@H](O)[C@H](C)[C@H](O)COCc1ccccc1)OC`, the inhibition is -4.38% (inactive).

With `CCCCN1C(N)=NC[C@@H]1CC1CCCCC1`, the inhibition was 10.6% (inactive).

Consider `Cc1ccc(SC(C)C(=O)NCc2ccc(F)cc2)cc1` (configuration not stated), for which the inhibition is -1.06% (inactive).

In the case of `CC[C@@H](C)[C@@H]1CN([C@@H](C)CN2CCC[C@H]2CN2C(N)=NC[C@H]2C(C)C)C(=N)N1CCc1ccc(Cl)c(Cl)c1`, the inhibition was 11.4% (inactive). For the compound `C[C@@H]1C[C@@H]2O[C@H]2/C=C\C=C\C(=O)Cc2c(Cl)c(O)cc(O)c2C(=O)O1`, the inhibition was 27.7% (active).

Regarding `NC(=O)C1CCN(C(=O)c2ccc(-c3ccccc3)cc2)CC1`, the inhibition was 5.48% (inactive). In the case of `Cc1cc2nc(-c3ccc(F)cc3)c(Cc3ccsc3)n2c(C)c1Br`, the inhibition is -2.1% (inactive). For `O=S(=O)(Nc1nccs1)c1ccc2c(c1)OCCO2` the value was -5.22% (inactive). In the case of `COc1ccccc1C(=O)c1ccccc1C(=O)c1ccccc1`, the inhibition was -6.91% (inactive). For `Cc1noc(C)c1NC(=O)Nc1ccc2c(c1)C(=O)N([C@H](C)CO)C[C@H](C)[C@@H](CN(C)S(=O)(=O)c1cn(C)cn1)O2`, the inhibition is 3.26% (inactive). On to `O=C(CN(c1cc(C(F)(F)F)ccc1Cl)S(=O)(=O)c1ccccc1)NCc1cccnc1`, for which the inhibition is 3.26% (inactive). `NC(=O)c1nsc(C(=O)N(CC(=O)NCc2ccc(F)cc2)Cc2ccco2)c1N`: the inhibition is 36% (active). Turning to `COc1ccc(CNC(=O)c2c[nH]c3c(OC)cc(OC)cc3c2=O)cc1`, the inhibition is -1.89% (inactive). For `COc1ccc(NC(=O)/C(Cl)=C(/Cl)S(=O)Cc2ccc(C)cc2)cn1` (configuration not stated), the inhibition was 96.3% (active).

In the case of `COC(=O)C1(C)NC(c2ccc(C)cc2)C2C(=O)N(c3ccc(F)cc3)C(=O)C21` (configuration not stated), the inhibition was 4.79% (inactive). Take `CCSc1nc(O)c(C(c2cccc(OC)c2)c2c(O)nc(SCC)[nH]c2=O)c(=O)[nH]1`: the inhibition is -4.24% (inactive). Consider `O=C(/C=C/c1ccccc1)c1ccoc1`, for which the inhibition is 23% (active). Turning to `Clc1cccc(Cc2c(-c3cccc(Cl)c3)nc3ccc(Cl)cn23)c1`, the inhibition was -8.19% (inactive). In the case of `COc1ccc(/C(O)=C2\C(=O)C(=O)N(Cc3ccco3)C2c2ccc(OC)cc2OC)cc1` (configuration not stated) it was 28.9% (active); in that of `COc1ccccc1CNC(=O)c1ccc(N(C)S(=O)(=O)c2ccc(C)cc2)cc1`, 4.36% (inactive); in that of `COc1cccc2cc(C(C)N(CCCN3CCOCC3)C(=O)Nc3ccc(Cl)cc3)oc12` (configuration not stated), 7.7% (inactive). For `O=NN(CCCl)C(=O)NCCc1cccc[n+]1[O-]`, the inhibition was 1.74% (inactive). Consider `CN(C)CCNC(=O)C(C(=O)c1ccccc1)n1ccccc1=O` (configuration not stated), for which the inhibition was -4.39% (inactive). For the compound `Cc1ccc(Cc2c(-c3ccccc3)nc3ccc(Cl)cn23)cc1`, the inhibition is -3.87% (inactive). Regarding `O=C(CCCOc1ccccc1)NCc1ccco1`, the inhibition is -2.47% (inactive). Consider `CCc1cccc(NC(=O)CCCN2C(=O)C(c3ccccc3)Oc3cccnc32)c1` (configuration not stated), for which the inhibition is -1.01% (inactive). In the case of `O=C(COc1ccc(S(=O)(=O)N2CCCCC2)cc1)NCc1ccccn1`, the inhibition is -0.42% (inactive). Turning to `O=C(c1ccc2c(c1)C(=O)N(c1ccc(Cl)cc1)C2=O)N1CCN(c2ccccn2)CC1`, the inhibition is 0.95% (inactive). As to `CN(CCO)S(=O)(=O)c1ccc2c(c1)C(=O)c1cc(S(=O)(=O)N(C)CCO)ccc1-2`, the inhibition was -0.45% (inactive). In the case of `O=C(O)CCn1cc(/C=C/C(=O)c2ccc(Cl)cc2)c(-c2cccc(Br)c2)n1` it was 22.9% (active); in that of `CCC(CC)C(C(=O)NC1CCCC1)N1CCN(c2cc(C)nc3ccccc23)CC1` (configuration not stated), 1.05% (inactive); in that of `Cc1ccc(C(=O)Cc2nnc(C)s2)cc1`, 10.8% (inactive). As for `CC(C)Cc1nn2c(=O)cc(O)nc2s1`, the inhibition is 4.21% (inactive). As to `Cc1cccc(C)c1NC(=O)C(Cl)C(=O)c1ccccc1` (configuration not stated), the inhibition was 38.3% (active).

As for `COc1cccc(OC)c1CN(C)C(=O)c1cnccc1C(F)(F)F`, the inhibition was 4.28% (inactive).

For `CC(=O)c1c(C)[nH]c(C(=O)COc2ccc3c(C)cc(=O)oc3c2)c1C`, the inhibition is -4.41% (inactive). For `Cc1ccc(-c2c(N)nc3ncccn23)cc1` the value was -3.59% (inactive). In the case of `COc1ccc2c(c1OC)C(=O)OC2Nc1nc(-c2ccccc2)cs1` (configuration not stated), the inhibition is 38.8% (active). For `CCOc1ccccc1NC(=O)CCc1nnc2ccc(NCc3ccco3)nn12` the value was 16.7% (inactive); for `O=C1OCCOC2CCCc3oc(-c4ccccc4)c1c32` (configuration not stated), -3.07% (inactive).

Turning to `CC(=O)Nc1ccc(C=CC(=O)c2ccc([N+](=O)[O-])cc2)cc1`, the inhibition was 27.1% (active).

As to `COc1ccc(NC(=O)CN(C)C(=O)/C=C/c2cn(Cc3ccccc3)nc2-c2cccnc2)cc1`, the inhibition was 0.58% (inactive). For `O=C(O)c1cnn2c(C(F)(F)F)cc(-c3ccccc3)nc12` the value was 6.31% (inactive); for `CN(C)CCCN(C(=O)c1ccc(S(=O)(=O)N2CCCCCC2)cc1)c1nc2ccc(Br)cc2s1`, 22.3% (active); for `O=c1oc2c(CN3CCCCC3)c(O)ccc2c2c1CCCCC2`, -1.69% (inactive). As to `Cc1cc(C)c2c(n1)sc1c(=O)n(-c3ccccc3)c(=O)[nH]c12`, the inhibition is 9.86% (inactive). Regarding `O=C1/C(=C\c2ccc(O)cc2)CCC1CNc1ccc(Cl)cc1` (configuration not stated), the inhibition is 23.7% (active). On to `CSc1nc(N(C)NC(=O)c2cccc(C)c2)c2ccccc2n1`, for which the inhibition was -6.13% (inactive).

`O=C(NNS(=O)(=O)c1ccc(F)cc1)c1cnccn1`: the inhibition was -1.88% (inactive).

With `O=C(c1c(F)cccc1F)N1CCN(S(=O)(=O)c2ccc3c(c2)OCCO3)CC1`, the inhibition is -12.9% (inactive).
